Rows were chosen to be rich in hits. Some 3.3% of all compounds tested hit in one or more screens of this group.
Sm TGR inh: qHTS Assay for the Inhibitors of Schistosoma Mansoni Peroxiredoxins; purified TGR, DTNB reduction, TNB absorbance 405 nm; AID 485364, 2010; Potency, µM (titrated, usually from 114 µM), usual class: inhibitors; hit rate 3% among 360,000; further: nearly all actives have a fitted effect of over 60% in size
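TGR 20 nM + NADPH 100 uM (dispensed conc.), cpd preinc 15 min RT; start with NADPH (500 uM addition) then DTNB (15 mM addition). Kinetic TNB absorbance, 405 nm filter. Four-parameter Hill fit across titration.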
NS1 function inh: qHTS Assay for Inhibitors of Influenza NS1 Protein Function | Potency, µM (highest dose often 46.1 µM) | hit rate 0.4% among 270,000; calls by dose curve; further: actives are rising curves; nearly all actives have a fitted effect of over 50% in size
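A cell-based growth assay was used: compounds that relieve NS1-induced slow growth of budding yeast raise OD600. Assay medium was yeast nitrogen base with ammonium sulphate and -URA supplement, pH 6.0, with 2% galactose.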
Tb PYK inh: qHTS of Trypanosoma Brucei Inhibitors. hit rate 0.12% among 410,000. pyruvate kinase (Trypanosoma brucei), Q57TT1. Potency, µM (series often up to 76.8 µM), actives largely listed as inhibitors. TbPYK enzyme, Kinase-Glo Plus ATP luminescence, 45 min. AID 624173, 2012; further: nearly all actives have a fitted effect of over 50% in size
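Assay buffer: 50 mM TEA pH 7.2, 100 mM KCl, 10 mM MgCl2, 0.05% BSA, 0.01% Tween-20. Pyruvate kinase from T. brucei plus substrate met compound, then ADP (130 uM final). Luminescence was read post 45 min RT.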
SARS PLP yeast: qHTS of Yeast-based Assay for SARS-CoV PLP. S. cerevisiae expressing SARS-CoV PLpro, growth rescue. Potency, µM (doses to about 32.9 µM), hits mostly activators. hit rate 0.19% among 330,000; calls by dose curve; further: nearly all actives have a fitted effect of over 55% in size
LmPK inhibitor: qHTS Assay for Inhibitors of Leishmania Mexicana Pyruvate Kinase (LmPK). Q27686. purified LmPK, Kinase-Glo ATP luminescence, 1 h. Potency, µM (series often up to 57.5 µM), usual class: inhibitors. hit rate 0.37% among 290,000
Target sequence (Q27686 whole entry, looked up): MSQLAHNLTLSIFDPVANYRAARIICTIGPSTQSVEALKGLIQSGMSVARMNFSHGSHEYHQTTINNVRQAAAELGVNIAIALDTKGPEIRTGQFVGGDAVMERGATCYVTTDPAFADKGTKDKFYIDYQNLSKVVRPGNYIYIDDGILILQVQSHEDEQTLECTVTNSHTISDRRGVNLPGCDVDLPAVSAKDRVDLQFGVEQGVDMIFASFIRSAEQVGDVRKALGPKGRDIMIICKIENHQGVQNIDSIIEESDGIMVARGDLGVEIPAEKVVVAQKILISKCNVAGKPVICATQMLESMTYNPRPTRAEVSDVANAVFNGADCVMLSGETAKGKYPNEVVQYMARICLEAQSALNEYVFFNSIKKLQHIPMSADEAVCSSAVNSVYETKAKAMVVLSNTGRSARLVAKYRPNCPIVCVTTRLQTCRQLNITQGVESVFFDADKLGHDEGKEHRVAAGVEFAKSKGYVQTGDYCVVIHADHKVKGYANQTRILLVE
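0.1 nM LmPK, 0.5 mM PEP, 0.1 mM ADP; 50 mM imidazole pH 7.2, 7 mM MgCl2, 50 mM KCl; 1 h RT. Kinase-Glo luminescence readout, normalized to no-enzyme (full inhibition) and uninhibited wells.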
RE007 growth inh: qHTS Assay for Inhibitors of the HIV-1 protein Vpr; hit rate 0.21% among 360,000; Potency, µM (series often up to 92.2 µM), actives largely listed as inhibitors; S. pombe RE007 Vpr strain, BacTiter-Glo ATP luminescence, 24 h; active means well fitted falling curve with a large enough effect; inconclusive means small, poorly fitted or top-dose-only effect; inactive means no such curve, though single readings can be large or run the other way; further: nearly all actives have a fitted effect of over 50% in size
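Fission yeast strain RE007, carrying one chromosomally integrated HIV-1 vpr copy, was seeded at OD 0.01 in PMG+AL medium with 23 nL pinned compound. After 24 h at 30 °C and 99% humidity, viability was read by BacTiter-Glo luminescence.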
Each line names hits and unclear results; the compound was inactive in the other large screens. Unless noted, the call rests on the fitted dose curve; in most records, active means well fitted curve in the direction sought with a large enough effect; inconclusive means small, poorly fitted or top-dose-only effect, or another doubt; inactive means no such curve, though single readings can be large; an effect the other way counts as inactive or inconclusive.

Cc1cccc(-n2cnc3c(c2=O)c2nc4ccccc4nc2n3Cc2ccco2)c1	Sm TGR inh 2.8µM
CCOC(=O)Cn1c(=O)n(C2CCCCC2)c2nc(-c3ccc(C(C)C)cc3)nc(C(N)=O)c21	none (no result: NS1 function inh, SARS PLP yeast, LmPK inhibitor, RE007 growth inh)
CC(C)Cn1c(C23CC4CC(CC(C4)C2)C3)n[nH]c1=S	Tb PYK inh inconclusive, LmPK inhibitor 25µM
CCOc1ccc(-n2cc(-c3ccc(OC)c(OC)c3)[nH]c2=S)cc1	Tb PYK inh 1.1µM, LmPK inhibitor inconclusive (no result: NS1 function inh)
O=[N+]([O-])c1cc(O)c2ncccc2c1	RE007 growth inh 7.9µM (no result: NS1 function inh)
COc1ccccc1-n1cnc2cc(C(=O)NCc3ccco3)ccc21	Sm TGR inh 39.8µM
Nc1ccc([As](=O)(O)O)cc1	Sm TGR inh 35.5µM
O=C1ON=C(c2ccc(Cl)cc2)/C1=C/c1ccc(O)cc1	Sm TGR inh 22µM, NS1 function inh inconclusive, Tb PYK inh inconclusive
CCOc1ccc(Nc2oc(/C=C/c3cc(OC)c(OC)c(OC)c3)nc2C#N)cc1	none (no result: NS1 function inh, SARS PLP yeast, LmPK inhibitor, RE007 growth inh)
CCCc1cc(N2CCN(c3cc(Cl)ccc3C)CC2)n2cnnc2n1	none (no result: NS1 function inh, SARS PLP yeast, LmPK inhibitor, RE007 growth inh)
CCCCOc1ccccc1CC1C(=O)Nc2ccc(Br)cc21 (stereo not drawn)	none (no result: NS1 function inh, Tb PYK inh, SARS PLP yeast, LmPK inhibitor, RE007 growth inh)
Cc1ccc(C(=O)N2CCC(C(=O)c3ccc(Cl)cc3)CC2)cc1	none
COc1ccc(OC)c(/C=N/N=C2\SCC(=O)N2Cc2ccco2)c1	none (no result: RE007 growth inh)
O=C(O)c1cccc(CN2CCCCC2)c1	none (no result: Sm TGR inh, Tb PYK inh, SARS PLP yeast, LmPK inhibitor, RE007 growth inh)
O=C(CN(Cc1ccccc1)S(=O)(=O)c1ccc2c(c1)OCCO2)Nc1ccc2c(c1)OCCO2	none
COc1cc(NS(=O)(=O)c2ccc(NC(=S)NC(=O)c3ccco3)cc2)ncn1	Sm TGR inh 40µM
O=C(/C=C/c1ccccc1[N+](=O)[O-])N1CCCCC1	none (no result: NS1 function inh)
O=C(CN1CCCCCCC1)N/N=C/c1ccc([N+](=O)[O-])o1	Sm TGR inh 14µM
O=C(NCC1(c2ccccc2)CCCC1)C(=O)Nc1cccc(Br)c1	none (no result: NS1 function inh, SARS PLP yeast, LmPK inhibitor, RE007 growth inh)
CC(=O)N1CCC2(CC1)CC(=O)c1cc(OCC(=O)NCc3ccco3)ccc1O2	Sm TGR inh 25µM
Cc1ccc(CNC(=O)C2CC3Cn4c(nc5ccccc54)C3N2C)o1 (stereo not drawn)	Sm TGR inh 35µM (no result: NS1 function inh, LmPK inhibitor)
Cc1[nH]nc2c1C(Cc1ccccc1)C(C#N)=C(N)O2 (stereo not drawn)	Sm TGR inh 20µM
CNC(=O)Oc1cccc(-c2cn3cc(Cl)ccc3n2)c1	LmPK inhibitor 14.1µM, RE007 growth inh inconclusive
CCCCCCOC(=O)c1ccccc1NC(=O)/C=C/C(=O)O	Sm TGR inh 44.7µM, RE007 growth inh inconclusive
O=C(Cc1nc2ccccc2[nH]1)N/N=C/c1ccccc1	NS1 function inh inconclusive
CC1(C)OC(=O)C(=NNc2ccccc2[N+](=O)[O-])C(=O)O1	RE007 growth inh 35µM
CCOC(=O)N1CCN(C(=O)C2CCN(Cc3ccc(O)c(OCC)c3)CC2)CC1	Sm TGR inh 32µM
COc1ccc(Cl)cc1NC(=S)Nc1cccc(C)c1	none
O=C(O)/C=C\C(=O)Nc1ccccc1C#Cc1ccccc1	Sm TGR inh 39.8µM
CCCC(=O)O[C@]1(C(=O)CCl)[C@H](C)C[C@@H]2[C@H]3CCC4=CC(=O)C=C[C@]4(C)[C@@]3(F)C(=O)C[C@@]21C	none (no result: Sm TGR inh, NS1 function inh, SARS PLP yeast, LmPK inhibitor, RE007 growth inh)
O=C1CC(c2ccco2)CC2=C1C=Nc1ccccc1N2 (stereo not drawn)	Sm TGR inh 40µM
CC(=O)Oc1cccc(N2C(=O)C3C4C=CC(C4)C3C2=O)c1 (stereo not drawn)	none
C/C(=N\O)c1cccc(Br)c1	none
COc1ccc(CC(=O)Nc2ccc(-c3cn4ccccc4n3)cc2)cc1	none
Cc1cc(C)c(NC(=O)CSc2nnc(-c3ccncc3)n2Cc2ccco2)c(C)c1	Sm TGR inh inconclusive
CCn1cc2c(n1)-c1c(oc(C(=O)Nc3cccc(C)c3C)c1C)CC2	none (no result: NS1 function inh, SARS PLP yeast, LmPK inhibitor, RE007 growth inh)
COc1cc(NS(=O)(=O)c2ccc(NC(=S)NC(=O)c3ccc(F)cc3)cc2)nc(OC)n1	Sm TGR inh 32µM
Cc1ccc(Nc2nc(-c3ccc(O)c(O)c3)cs2)nc1	Sm TGR inh 5.6µM
CCc1[nH]nc2c1C(Cc1ccccc1)C(C#N)=C(N)O2 (stereo not drawn)	Sm TGR inh inconclusive
O=C(CCl)Nc1nc(-c2ccco2)c(-c2ccco2)s1	Sm TGR inh 0.4µM
COCCCn1c(-c2ccc(OC)cc2)nc2c1c(=O)[nH]c(=O)n2Cc1ccccc1	none
NC(=O)CSc1nnc(-c2cccs2)n1Cc1ccco1	none

Screening results as filed in PubChem.
